Test results: PubChem BioAssay AID488840 (Broad Institute, 2010)
Out of some 1,400 compounds screened, about 45 (3%) were called active.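 Rule for the calls: active = half-maximal dose of signal decrease from fit no higher than ten times the top valid tested dose; inconclusive = fit invalid, or curve flat with 30 to 70% inhibition; inactive = the rest.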 Only a sample is shown. Results with a measured potency or affinity are listed apart.

molecular target: Lysine-specific demethylase 4A (Homo sapiens) (UniProt O75164); assay: inhibition of JMJD2A H3K9me3 demethylation – biochemical, DELFIA europium, cherry-picked samples, selectivity assay for GASC-1 inhibitor project, dose response (AID 488840); conditions: GST-JMJD2A(1-420) H3K9me3 demethylation; series mostly up to 6 µM; activity change, negative = inhibition: at the top concentration;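 note: europium signal reports the dimethyl H3K9 product detected by antibody so inhibitors lower it; 0% = median of neutral control wells and -100% = median of positive control wells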
Sequence (O75164 whole entry, looked up): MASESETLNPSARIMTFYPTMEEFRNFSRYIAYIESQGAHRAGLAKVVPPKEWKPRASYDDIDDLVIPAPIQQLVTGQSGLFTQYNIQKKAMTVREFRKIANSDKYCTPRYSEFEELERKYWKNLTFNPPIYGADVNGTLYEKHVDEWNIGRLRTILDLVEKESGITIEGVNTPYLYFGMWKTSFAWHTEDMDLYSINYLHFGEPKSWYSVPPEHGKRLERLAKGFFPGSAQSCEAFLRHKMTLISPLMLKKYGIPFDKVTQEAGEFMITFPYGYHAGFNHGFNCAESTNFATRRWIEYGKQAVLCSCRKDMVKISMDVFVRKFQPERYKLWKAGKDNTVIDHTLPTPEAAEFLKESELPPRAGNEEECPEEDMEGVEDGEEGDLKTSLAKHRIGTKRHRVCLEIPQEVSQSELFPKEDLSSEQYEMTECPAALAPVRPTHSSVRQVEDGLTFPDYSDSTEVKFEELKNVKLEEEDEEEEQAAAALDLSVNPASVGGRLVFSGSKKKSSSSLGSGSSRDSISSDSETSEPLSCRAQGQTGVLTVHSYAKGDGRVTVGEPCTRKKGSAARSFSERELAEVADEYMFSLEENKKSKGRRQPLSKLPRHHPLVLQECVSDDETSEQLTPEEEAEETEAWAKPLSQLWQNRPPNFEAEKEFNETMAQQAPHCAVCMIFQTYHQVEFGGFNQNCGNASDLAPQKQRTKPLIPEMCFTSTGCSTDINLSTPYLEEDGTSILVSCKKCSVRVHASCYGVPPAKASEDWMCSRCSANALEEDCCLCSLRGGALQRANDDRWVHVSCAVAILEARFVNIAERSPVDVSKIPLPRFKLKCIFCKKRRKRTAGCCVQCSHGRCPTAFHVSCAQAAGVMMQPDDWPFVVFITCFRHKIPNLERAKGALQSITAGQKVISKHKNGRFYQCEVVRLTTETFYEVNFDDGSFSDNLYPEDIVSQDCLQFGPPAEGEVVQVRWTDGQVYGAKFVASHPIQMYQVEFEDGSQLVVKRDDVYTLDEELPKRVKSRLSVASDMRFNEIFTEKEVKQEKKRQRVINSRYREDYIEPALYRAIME

Activity change, negative = inhibition, inactive:
COc1cc2c(cc1OC)C(COc1ccc(F)cc1)NCC2 (stereo not drawn) -1.68%, CC(C)CN(C(=O)c1ccc(N2CCCC2=O)cc1)c1c(N)n(Cc2ccccc2)c(=O)[nH]c1=O 8.41%, OC(COc1ccc2ccccc2c1Br)Cn1cnc(-c2ccccc2)c1 (stereo not drawn) -1.19%, COc1ccc2cc3cc(C(=O)N4CCN(C5CCCCC5)CC4)oc3nc2c1 0.0255%, C[C@@H]1CN([C@H](C)CO)C(=O)c2cccc(NS(=O)(=O)c3ccccc3)c2O[C@H]1CN(C)C 5%, COC(=O)c1cc(C#N)c(OC)nc1C 5.1%, CSc1ccc(-c2nc(CSCC(=O)N3CCOCC3)c(C)o2)cc1 4.78%, O=C(N/N=C/c1cc([N+](=O)[O-])cc([N+](=O)[O-])c1O)/C(=C\c1cccs1)NC(=O)c1ccccc1 1.28%, Cc1ccc(/C=N\NC(=O)c2cc([N+](=O)[O-])cc([N+](=O)[O-])c2)o1 -2.67%, COc1cc(C#N)c(N=C(SCC#N)N2CCOCC2)cc1OC -3.54%, Cc1ccc(NC(=O)C(=O)NCCN2CCN(C(=O)C(c3ccccc3)c3ccccc3)CC2)cc1 5.03%, COc1ccc(CCN2C(=O)CC(NNC(=O)c3ccccc3Br)C2=O)cc1 (stereo not drawn) 5.48%, CNC(=O)/C(C#N)=C/c1c(N(Cc2ccccc2)Cc2ccccc2)nc2ccccn2c1=O -3.91%, O=C(CSc1nnc(CNC(=O)c2ccccc2F)o1)NCCc1ccccc1 3.34%, COc1ccc(NC(=O)C2OC3OC(C)(C)OC3C3OC(C)(C)OC23)cc1 (stereo not drawn) 3.01%, C=CCOc1ccc(C(=O)NC2CCCCC2)cc1 -3.43%, Cc1cc(=O)[nH]c(CN2CCOCC2)n1 0.421%, COc1ccc(N2CCN(C(=O)c3nn(C)c4c3CS(=O)(=O)c3ccccc3-4)CC2)cc1 1.99%, O=c1cc(NC2CCCCCC2)[nH]c(=O)[nH]1 -9.15%, CCCc1nn2c(=O)cc(CSCC(=O)Nc3ccccc3)nc2s1 -2.93%, Cc1nnsc1C(=O)NNS(=O)(=O)c1ccccc1 0.407%, CCC(=O)N1CCc2cc(S(=O)(=O)CCC(=O)Nc3cccc(F)c3)ccc21 3.52%, C#CCOCCOCCOCCNc1nc(N2CCOCC2)nc(N2CCN(C(=O)[C@H](Cc3cc4ccccc4[nH]3)n3cc([C@@H](N)CC(C)C)nn3)CC2)n1 -4.26%, CC(=O)Nc1ccc(NC(=O)C2CCN(C(=O)c3cccs3)CC2)cc1 -8.37%, COc1ccc(NC(=S)N2CCC(C(=O)N3CCCCCC3)CC2)cc1 0.103%, CCC(CC)NC(=O)CSc1nnc(-c2ccc(OC)cc2)n1C(C)C -3.51%, Cc1ccc(CNC(=O)CCC2CCCN(Cc3ccc4cccc(F)c4n3)C2)o1 (stereo not drawn) 1.48%, COc1ccc(/C=N/Nc2cc(=O)n(C)c(=O)n2C)cc1OC -8.8%
